Records with an inconclusive call do not appear. Some structures have more than one record in an assay (separate samples or runs), and their calls can disagree. The source made the active and inactive calls. Calls come from the whole dose curve.
How the values were obtained:
[1] = biological target: Acetylcholinesterase (Homo sapiens) (UniProt P22303); assay: Acetylcholinesterase (AChE) small molecule antagonists: colormetric cell-based qHTS assay (AID 1347395); note: nearly all actives have a fitted effect of over 30% in size; note: potency is the fitted concentration of half-maximal effect
Chain of Acetylcholinesterase (Homo sapiens) (P22303 whole entry, looked up): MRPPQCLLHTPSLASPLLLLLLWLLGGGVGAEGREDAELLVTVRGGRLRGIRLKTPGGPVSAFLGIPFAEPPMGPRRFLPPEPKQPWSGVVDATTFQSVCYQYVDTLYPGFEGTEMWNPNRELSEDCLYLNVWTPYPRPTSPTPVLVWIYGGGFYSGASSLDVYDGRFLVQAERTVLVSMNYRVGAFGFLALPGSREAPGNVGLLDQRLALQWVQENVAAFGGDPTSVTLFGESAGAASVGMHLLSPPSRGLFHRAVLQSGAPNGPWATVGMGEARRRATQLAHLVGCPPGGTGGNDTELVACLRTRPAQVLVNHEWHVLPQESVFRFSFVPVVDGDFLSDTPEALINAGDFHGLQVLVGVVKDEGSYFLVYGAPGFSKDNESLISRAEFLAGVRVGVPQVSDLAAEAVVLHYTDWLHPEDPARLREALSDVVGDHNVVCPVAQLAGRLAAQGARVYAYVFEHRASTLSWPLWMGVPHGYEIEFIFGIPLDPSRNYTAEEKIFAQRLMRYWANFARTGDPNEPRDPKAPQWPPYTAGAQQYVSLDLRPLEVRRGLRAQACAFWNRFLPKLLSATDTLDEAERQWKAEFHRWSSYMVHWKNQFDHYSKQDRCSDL
Procedure, shortened: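 Cells (SH-SY5Y, 2,000 per well) are seeded and left overnight at 37 C. Compound is added for 30 min, then DTNB and acetylthiocholine for a further 90 min at 37 C before absorbance-based thiocholine detection.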

[2] = biological target: Acetylcholinesterase (Homo sapiens) (UniProt P22303); assay: Acetylcholinesterase (AChE) small molecule antagonists: enzyme-based qHTS assay (AID 1347397); conditions: Potency: AChE enzyme activity inhibition; outcome: AChE enzyme activity inhibition; note: nearly all actives have a fitted effect of over 55% in size; note: potency is the fitted concentration of half-maximal effect
Procedure, shortened: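 Human recombinant acetylcholinesterase; substrate acetylthiocholine; thiocholine quantified with DTNB (colorimetric). Compound preincubation 30 min RT; reaction 10 min RT.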

[3] = biological target: Acetylcholinesterase (Homo sapiens) (UniProt P22303); assay: Acetylcholinesterase (AChE) small molecule antagonists: fluorescence cell-based qHTS assay (AID 1347398); conditions: Potency: AChE activity; outcome: AChE activity; note: nearly all actives have a fitted effect of over 50% in size; note: potency is the fitted concentration of half-maximal effect
Procedure, shortened: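 Thiocholine generated from acetylthiocholine by SH-SY5Y cell AChE is detected with Thiolite Green (Ex/Em 490/520 nm) after 40 min at room temperature, following 30 min compound pretreatment at 37 C.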

[4] = biological target: Acetylcholinesterase (Homo sapiens) (UniProt P22303); assay: Acetylcholinesterase (AChE) small molecule antagonists: enzyme-based qHTS assay with human liver microsomes (AID 1347399); conditions: Potency: qHTS inhibition; outcome: qHTS inhibition; note: nearly all actives have a fitted effect of over 60% in size
Procedure, shortened: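 Recombinant human AChE (50 mU/mL in the enzyme mix) and human liver microsomes (0.25 mg/mL final) were preincubated with compound and NADPH (0.25 mg/mL final) for 30 min at 37 C. Acetylthiocholine/DTNB was then added; thiocholine was read colorimetrically after 10 min at room temperature.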
% is set by controls: 0 for no effect and ±100 for the full control effect.

NNC(=O)c1cccc(C(=O)NN)c1
inactive: Potency [1] | Potency [2] | Potency [3] | Potency [4]

O=C(/C=C/c1ccccc1)OCCCc1ccccc1
inactive: Potency [1] | Potency [2] | Potency [3] | Potency [4]

C=CC(C)(O)CCC=C(C)C (stereo not given)
inactive: Potency [1] | Potency [2] | Potency [3] | Potency [4]

CNC1CCCN(c2c(F)cc3c(=O)c(C(=O)O)cn(C4CC4)c3c2OC)C1 (stereo not given)
inactive: Potency [1] | Potency [2] | Potency [3] | Potency [4]

OC[C@H]1O[C@@H](Oc2ccc(O)cc2)[C@H](O)[C@@H](O)[C@@H]1O
inactive: Potency [1] | Potency [2] | Potency [3] | Potency [4]

CSc1c(Cl)c(Cl)c(Cl)c(Cl)c1Cl
inactive: Potency [1] | Potency [2] | Potency [3] | Potency [4]

C/C=C/C(=O)C1=C(C)CCCC1(C)C
inactive: Potency [1] | Potency [2] | Potency [3] | Potency [4]

Nc1c(S(=O)(=O)O)cc(Br)c2c1C(=O)c1ccccc1C2=O
inactive: Potency [1] | Potency [2] | Potency [3] | Potency [4]

CC(C)=CCl
22.7 µM (active) and inactive: Potency [3]
inactive: Potency [1] | Potency [2] | Potency [4]

CCOC(=O)OCC
inactive: Potency [1] | Potency [2] | Potency [3] | Potency [4]

COC(=O)c1c(C)cc(O)c(C)c1O
inactive: Potency [1] | Potency [2] | Potency [3] | Potency [4]

c1ccc(CNc2ncnc3c2ncn3C2CCCCO2)cc1 (stereo not given)
inactive: Potency [1] | Potency [2] | Potency [3] | Potency [4]

O=C1c2ccccc2C(=O)N1CO
inactive: Potency [1] | Potency [2] | Potency [3] | Potency [4]

CCCCOC(=O)c1ccc(O)cc1
36 µM (active) and inactive: Potency [3]
inactive: Potency [1] | Potency [2] | Potency [4]

CCCC(C)CC (stereo not given)
inactive: Potency [1] | Potency [2] | Potency [3] | Potency [4]

COc1ccccc1/C=C/C=O
inactive: Potency [1] | Potency [2] | Potency [3] | Potency [4]

Cc1c(Cl)cccc1Cl
inactive: Potency [1] | Potency [2] | Potency [3] | Potency [4]

COC(=O)Nc1nc2ccc(C(=O)c3cccs3)cc2[nH]1
inactive: Potency [1] | Potency [2] | Potency [3] | Potency [4]

C[C@]12C=CC(=O)C=C1CC[C@H]1[C@@H]3C[C@@H](O)[C@](O)(C(=O)CO)[C@@]3(C)C[C@H](O)[C@@]12F
inactive: Potency [1] | Potency [2] | Potency [3] | Potency [4]

Cc1cc(Cl)c(C)cc1Cl
inactive: Potency [1] | Potency [2] | Potency [3] | Potency [4]

BrCCOc1ccccc1
inactive: Potency [1] | Potency [2] | Potency [3] | Potency [4]

CC/C=C1/OC(=O)c2ccccc21
inactive: Potency [1] | Potency [2] | Potency [3] | Potency [4]

O=C1OC2(c3cc(Br)c(O)c(Br)c3Oc3c2cc(Br)c(O)c3Br)c2c(Cl)c(Cl)c(Cl)c(Cl)c21
inactive: Potency [1] | Potency [2] | Potency [3] | Potency [4]

CC(C)CC(=O)C1C(=O)c2ccccc2C1=O
inactive: Potency [1] | Potency [2] | Potency [3] | Potency [4]

O=C(OCCOCCOC(=O)c1ccccc1)c1ccccc1
inactive: Potency [1] | Potency [2] | Potency [3] | Potency [4]

NCCO
inactive: Potency [1] | Potency [2] | Potency [3] | Potency [4]

O=[N+]([O-])c1ccc2c(c1)Cc1ccccc1-2
inactive: Potency [1] | Potency [2] | Potency [4]
39.9 µM (active) and inactive: Potency [3]

CCOc1ccccc1OCC1CNCCO1 (stereo not given)
inactive: outcome [1] | outcome [2] | outcome [3] | outcome [4]

CC(=O)CC(=O)Nc1ccc(S(=O)(=O)O)cc1
inactive: Potency [1] | Potency [2] | Potency [3] | Potency [4]

CCNc1cc(O)ccc1C
inactive: Potency [1] | Potency [2] | Potency [3] | Potency [4]

CCOB(OCC)OCC
inactive: Potency [1] | Potency [2] | Potency [3] | Potency [4]

CC/C=C\CCOC(=O)CCCCC
inactive: Potency [1] | Potency [2] | Potency [3] | Potency [4]

CCCOCCOCCOCCO
inactive: Potency [1] | Potency [2] | Potency [3] | Potency [4]

CCCCCCCCCCCCCC[n+]1ccccc1
active: Potency [1] 31.7 µM | Potency [2] 56.4 µM | Potency [3] 20 µM
inactive: Potency [4]

CCn1cc(C(=O)O)c(=O)c2cnc(N3CCCC3)nc21
inactive: activity, negative = inhibition [1] 2.45% [at 10.5 µM] | activity change, negative = inhibition [2] 0.534% [at 10.5 µM] | activity change, negative = inhibition [3] 15.4% [at 10.5 µM] | activity change, negative = inhibition [4] -1.77% [at 10.5 µM]

c1cc(CCCc2ccncc2)ccn1
inactive: Potency [1] | Potency [2] | Potency [3] | Potency [4]

C=CC(=O)OCCOC(=O)C=C
inactive: Potency [1] | Potency [2] | Potency [3] | Potency [4]

CCOC(=O)NCCOc1ccc(Oc2ccccc2)cc1
inactive: Potency [1] | Potency [2] | Potency [3] | Potency [4]

CCOCCOCCOCC
inactive: Potency [1] | Potency [2] | Potency [3] | Potency [4]

CNC(=S)N(C)C
32 µM (active) and inactive: Potency [3]
63.9 µM (active) and inactive: Potency [2]
inactive: Potency [1] | Potency [4]

CC(C)OC(=O)C(C)(C)Oc1ccc(C(=O)c2ccc(Cl)cc2)cc1
inactive: Potency [1] | Potency [2] | Potency [3] | Potency [4]

Nc1ccc(S(=O)(=O)Nc2ccccn2)cc1
inactive: Potency [1] | Potency [2] | Potency [3] | Potency [4]

COc1cc(O)cc(O)c1
inactive: Potency [1] | Potency [2] | Potency [3] | Potency [4]

CC(=O)Oc1ccc(C2(c3ccc(OC(C)=O)cc3)C(=O)Nc3ccccc32)cc1
inactive: Potency [1] | Potency [2] | Potency [3] | Potency [4]

Cc1cc(C2(c3cc(C)c(O)cc3C)OS(=O)(=O)c3ccccc32)c(C)cc1O
inactive: Potency [1] | Potency [2] | Potency [3] | Potency [4]

CC(=O)O[C@]1(C(C)=O)CC[C@H]2[C@@H]3C=C(Cl)C4=CC(=O)[C@@H]5C[C@@H]5[C@]4(C)[C@H]3CC[C@@]21C
inactive: Potency [1] | Potency [2] | Potency [3] | Potency [4]

O=C1CC(c2ccc(Cl)cc2)CC(=O)N1
inactive: Potency [1] | Potency [2] | Potency [3] | Potency [4]

CCCCC(=O)O
inactive: Potency [1] | Potency [2] | Potency [3] | Potency [4]

CCC(=O)OC(=O)CC
inactive: Potency [1] | Potency [2] | Potency [3] | Potency [4]

CC(O)C(CO)C(C)O (stereo not given)
inactive: Potency [1] | Potency [2] | Potency [3] | Potency [4]

COc1cc(NS(=O)(=O)c2ccc(N)cc2)nc(OC)n1
inactive: Potency [1] | Potency [2] | Potency [3] | Potency [4]

O=c1[nH]c2ccccc2c(=O)n1CCCl
inactive: Potency [1] | Potency [2] | Potency [3] | Potency [4]

O=C(O)CCCCCC(=O)O
inactive: Potency [1] | Potency [2] | Potency [3] | Potency [4]

CCCCCCCCCCCC(=O)N(C)CC(=O)O
inactive: Potency [1] | Potency [2] | Potency [3] | Potency [4]

CN1CCN(C(c2ccccc2)c2ccccc2)CC1
inactive: Potency [1] | Potency [2] | Potency [3] | Potency [4]

CCn1cc(C(=O)O)c(=O)c2cc3c(cc21)OCO3
inactive: Potency [1] | Potency [2] | Potency [3] | Potency [4]

O=C(O)CCc1nc2ccccc2[nH]1
inactive: Potency [1] | Potency [2] | Potency [3] | Potency [4]

Oc1ccc2cc(SSc3ccc4cc(O)ccc4c3)ccc2c1
inactive: Potency [1] | Potency [2] | Potency [3] | Potency [4]

C/C(=N\O)c1ccc(OCC(=O)N2CCCCC2)cc1
inactive: Potency [1] | Potency [2] | Potency [3] | Potency [4]

OCCOc1ccc(OCCO)cc1
inactive: Potency [1] | Potency [2] | Potency [3] | Potency [4]
